In the library only some 1.6% were active in any assay of this set; here they are far more common.
HTR5A inv ag = HTR5A inverse agonists in luminescence cell assay, primary screen, counter-screen for OPRM1-OPRD1 heterodimer inverse agonist project, full-deck HTS; inhibition, % at 9.3 µM; HTR5A cell line, inverse agonism; 5-hydroxytryptamine receptor 5A (Homo sapiens), P47898; 0.083% of 340,000 active; in the data active = inhibition mostly above about 23%, no sharp cut-off; inactive = mostly below about 18%;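 also: 0% = cells with DMSO and 100% = no-cell wells with DMSO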
Target sequence (P47898 whole entry, looked up): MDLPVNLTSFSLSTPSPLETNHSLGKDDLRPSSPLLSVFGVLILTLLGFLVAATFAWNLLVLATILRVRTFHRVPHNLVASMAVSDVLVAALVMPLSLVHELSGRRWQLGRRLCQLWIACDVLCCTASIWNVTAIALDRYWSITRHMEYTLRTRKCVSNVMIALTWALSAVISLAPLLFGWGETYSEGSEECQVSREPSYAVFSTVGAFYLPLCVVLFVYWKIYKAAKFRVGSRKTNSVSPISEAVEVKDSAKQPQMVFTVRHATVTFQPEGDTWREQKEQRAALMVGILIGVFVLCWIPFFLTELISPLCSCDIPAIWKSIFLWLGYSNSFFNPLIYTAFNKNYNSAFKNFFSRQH
HTR2A ag = mouse Htr2a agonists via beta-arrestin recruitment, primary screen, cell-based, luminescence; 5-hydroxytryptamine receptor 2A (Mus musculus), P35363; CHO-K1 mHTR2A beta-arrestin complementation; percent of 30 µM serotonin response; activation, % at 7.6 µM; 0.66% of 360,000 active;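 active = activation above a run cutoff, the mean activation of all tested compounds plus 3 SD, cut at about 14% in these data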;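 also: 0% = plate median of compound wells and 100% = 30 µM serotonin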
MOR-DOR inv ag = inverse agonists of MOR-DOR heterodimerization, primary screen, cell-based, luminescence. cell-based MOR-DOR heterodimer luminescence, inverse agonism. inhibition, % at 9.3 µM. 0.21% of 340,000 active. AID 504357, 2011; in the data active = inhibition above about 22%, passing the limit was not always enough;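 also: 0% = cells with DMSO and 100% = wells without cells with DMSO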
HTR5A ag = HTR5A agonists in luminescence cell assay, primary screen, counter-screen for OPRM1-OPRD1 heterodimer agonist project, full-deck HTS. 5-hydroxytryptamine receptor 5A (Homo sapiens), P47898. cell-based. activation, % at 9.3 µM. 0.61% of 340,000 active; in the data active = activation mostly above about 9.5%, no sharp cut-off; inactive = mostly below about 7.6%;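 also: 0% = cells with vehicle only and 100% = reference agonist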
MOR-DOR ag = agonists of OPRM1-OPRD1 heterodimerization, primary screen, cell-based, luminescence; cells; activation, % at 9.3 µM; 0.3% of 340,000 active; AID 504326, 2011; in the data active = activation above about 18%;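 also: 0% = vehicle-treated cells and 100% = reference agonist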
MOR ag counter = OPRM1 agonists via beta-arrestin recruitment, confirmation, counter-screen for mouse HTR2A agonist project, cell-based, luminescence, single concentration. shares compounds with HTR2A ag. U2OS OPRM1 beta-arrestin PathHunter; DMSO 0%, DAMGO 9.3 µM 100%. activation, % at 9.3 µM. 5.3% of 2,300 active;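 active = mean activation above the mean of DMSO-only wells plus 3 SD, cut at about 0.5% in these data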
m5-HT2A ag conf = mouse HTR2A agonists, beta-arrestin recruitment, confirmation, cell-based, luminescence, CHO-K1 PathHunter, triplicate; shares compounds with HTR2A ag; DMSO 0%, 30 µM serotonin 100%; activation, % at 7.6 µM; 19% of 2,300 active; AID 624381, 2012;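 active = mean activation across triplicates above the hit threshold derived in the original primary screen, cut at about 15% in these data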
Starred values were filed as active, the others as inactive; . = no result shown; ! = repeats disagree.

SMILES	HTR5A inv ag	HTR2A ag	MOR-DOR inv ag	HTR5A ag	MOR-DOR ag	MOR ag counter	m5-HT2A ag conf
CCSc1cc(C)nc2ncnn12	-22.2	9.9	7.0	-0.3	-1.2	.	.
CCOc1ccc(CCNC(=O)c2cc(=O)[nH]c3ccc(S(=O)(=O)N(CC)CC)cc23)cc1OCC	-3.0	16.9*	-1.8	3.1	0.3	-0.5	0.4
Cc1ccc(C)c(NC(=O)CN(C)C(=O)C2COc3ccccc3O2)c1 (stereo not drawn)	11.3	5.3	5.3	-4.6	-1.3	.	.
COc1ccc(NC(=O)Nc2nc(C(N)Cc3ccc(C(F)(F)F)cc3)cs2)cc1 (stereo not drawn)	.	21.4*	.	.	.	1.5*	9.0
CC1=CS(=O)(=O)CC1Sc1nc2ccccc2[nH]1 (stereo not drawn)	6.4	4.8	5.6	2.2	-1.0	.	.
O=C(Nc1ccc(C(=O)O)cc1)/C(=C\c1ccccc1)NC(=O)c1ccccc1	-22.2	17.6*	9.9	6.3	-1.9	-0.5	-2.9
COc1cc(OC)cc(C(=O)NCC(=O)N2CCC(C)CC2)c1	4.3	27.8*	15.3	-0.5	-2.6	-0.4	2.8
Cc1cccc(NC(=O)C2Cc3ccccc3O/C2=N\O)c1 (stereo not drawn)	11.8	15.7*	13.0	-3.3	-2.9	-0.6	-2.6
Cn1c2c(c3ccccc31)CCN(CCCCN1CCN(c3ccccc3)CC1)C2=O	-4.8	21.0*	-0.6	1.2	0.1	-0.3	39.8*
CC1CC(=O)c2cc(-c3ccccc3)oc2C1 (stereo not drawn)	.	2.2	.	.	.	.	.
COc1cccc(-c2nc(NCC3CCCO3)c3ccccc3n2)c1O (stereo not drawn)	8.9	32.2*	-3.8	1.5	0.8	-0.4	15.2*
C=C(C)C(=O)OCC(O)COc1ccc(C(C)(C)c2ccc(OCC(O)COC(=O)C(=C)C)cc2)cc1 (stereo not drawn)	-0.9	16.6*	-24.9	0.3	4.6	0.0	2.2
Cc1nc2ccc(NS(=O)(=O)c3ccc(F)cc3F)cc2s1	-1.6	21.8*	12.2	0.5	-3.1	-0.4	-3.1
COc1cccc(COC(=O)C(Cc2ccccc2)NC(=O)c2ccco2)c1 (stereo not drawn)	.	16.8*	.	.	.	-0.2	8.6
N#Cc1ccc(NC(=O)Cn2cnc(S(=O)(=O)N3CCc4ccccc43)c2)cc1	9.1	-6.7	6.4	-1.2	-1.2	.	.
NS(=O)(=O)c1ccc(NC(=O)COC(=O)CCNC(=O)NC23CC4CC(CC(C4)C2)C3)cc1	-1.4	-5.8	6.3	-2.2	-1.2	.	.
C[C@H]1CN([C@@H](C)CO)C(=O)c2cc(/C=C/c3ccccc3)cnc2O[C@H]1CN(C)C(=O)c1cccc(F)c1	.	17.1*	.	.	.	-0.6	-8.3
COc1cc(C2N(c3cccc(Cl)c3)C(=O)C3CCCN32)cc(OC)c1OC (stereo not drawn)	4.7	21.2*	15.3	-1.8	-3.1	-0.6	0.5
NS(=O)(=O)c1ccc(NC(=S)N2CCN(Cc3ccc(Cl)c(Cl)c3)CC2)cc1	.	-9.2	.	.	.	.	.
CCCCCCn1cc(CN2CC(N3CCSCC3)CS2(=O)=O)nn1 (stereo not drawn)	.	0.2	.	.	.	.	.
c1csc(-c2nnc(NC3CCCCC3)c3ccccc23)c1	11.7	23.4*	10.1	1.6	-1.9	-0.8	9.0
O=C(CSc1ccc2ccccc2c1)NCCc1ccc(O)c(O)c1	-13.5	31.1*	-19.6	4.9	4.2	-0.2	100.9*
CCOC(=O)c1c(NC(=O)COC(=O)c2ccc(Cl)nc2)sc(C(=O)N(C)C)c1C	-7.6	4.7	10.5	3.0	-1.9	.	.
Cc1cccc(C)c1NC(=O)NN=C1CCCCC1	-16.1	15.6*	4.5	-3.7	-0.9	-0.7	-2.7
CN(C)CCN1CCN(C2CN(Cc3cn(Cc4ccccc4)nn3)S(=O)(=O)C2)CC1 (stereo not drawn)	.	19.6*	.	.	.	-0.7	-2.5
SMILES	HTR5A inv ag	HTR2A ag	MOR-DOR inv ag	HTR5A ag	MOR-DOR ag	MOR ag counter	m5-HT2A ag conf
O=C(NCCc1cccc(Cl)c1)c1ccc2c(c1)OCO2	0.3	-0.5	2.0	-0.1	-0.5	.	.
COc1cc(C#N)ccc1OC(=O)c1cccc(S(=O)(=O)N2CCN(C)CC2)c1	3.8	18.3*	5.8	-3.5	-1.1	-0.7	-5.8
Nc1[nH]n(-c2ccccc2)c(=O)c1N=Nc1ccc2ncsc2c1	14.5	0.1	4.8	-1.8	-0.9	.	.
O=C(O)c1ccc(NC(=O)c2cccc(S(=O)(=O)Nc3ccc(C(=O)O)cc3)c2)cc1	-4.3	16.1*	8.7	1.2	-1.9	-0.6	-1.5
C=C(C)C1CC=C(CN2CC(C)OC(C)C2)CC1 (stereo not drawn)	9.2	1.3	-29.1	-2.5	5.4	.	.
COc1ccc(NS(=O)(=O)c2ccc(C)c(NC(=O)CNC(=O)c3ccco3)c2)cc1	-19.3	8.2	10.5	0.9	-1.6	.	.
O=C(c1ccco1)N1CCN(c2nc3ccsc3c(=O)s2)CC1	8.8	42.0*	14.9	-3.2	-2.9	-0.7	9.4
CCCN1CCN(C(=S)Nc2ccc(S(N)(=O)=O)cc2)CC1	-20.1	15.5*	9.2	1.4	-1.9	-0.5	-0.7
Cn1c(SCC(=O)NCc2cccs2)nnc1-c1ccc(O)cc1	-1.1	0.5	16.3	0.4	-3.1	.	.
CCOC(=O)C1CCN(c2nc(C)cc(C)c2C#N)CC1	2.6	16.4*	0.2	-0.9	0.0	-0.5	-3.3
NC(N)=N/N=C(\N=Nc1ccccc1)c1ccc(Cl)cc1	14.4	-5.7	-15.7	-3.7	3.0	.	.
Cc1ccc2c(=O)[nH]c(Cc3ccccc3C(=O)O)nc2c1	-11.8	14.9*	-4.5	4.1	0.8	-0.5	9.7
COc1cccc(-c2nc(Oc3cccc(C)c3C)c3ccccc3n2)c1O	-22.8	1.9	0.3	2.5	-0.1	.	.
COc1ccc(S(=O)(=O)NCc2ccc(C(=O)N3CCc4ccccc4C3)cc2)cc1	-13.0	1.6	9.1	-6.0	-1.9	.	.
CN1C(=O)CSc2ccc(NC(=O)N3CCN(c4ccccc4)CC3)cc21	19.6	1.8	-0.6	-3.3	0.1	.	.
CCN(CC(=O)Nc1c(F)cccc1F)C(=O)CSCc1ccc(C)cc1	.	0.7	.	.	.	.	.
COc1cc(NC(=O)Nc2nc(C(N)Cc3ccc(C(F)(F)F)cc3)cs2)cc(OC)c1OC (stereo not drawn)	.	42.2*	.	.	.	0.3	28.9*

Screening results (PubChem)
